Results taken from PubChem BioAssay AID2315 (National Center for Advancing Translational Sciences (NCATS), 2010).
The whole screen tested about 290,000 compounds, of which about 27,000 (9.3%) were called active. The sample holds actives, similar compounds and a random draw of the others, so the mix is not that of the screen. A number with no mark means an inactive call. Cut-off read from the data, not from the text of the source: active = inhibition mostly above about 28% (no sharp cut-off); inactive = mostly below about 43%.

Test: A qHTS for Small Molecule Inhibitors of Shiga Toxin; note: 0% is about no effect
Settings: Vero cells, Shiga toxin protein synthesis inhibition reporter; at 38.7 µM, stronger effect = higher value

Row | Compound | inhibition
1 | Cc1cc(C)cc(NC(=O)N2CCCCCCC2)c1 | -6.48%
2 | CCc1nnc(NC(=O)c2nc3nccc(C)n3n2)s1 | 2.51%
3 | O=C(NCc1cccnc1)c1cccc(-c2cc3ccccc3oc2=O)c1 | 13.7%
4 | CC(C(=O)Nc1ccc(O)c(C(=O)O)c1)N1C(=O)/C(=C/c2cccs2)SC1=S (configuration not stated) | 5.02%
5 | Cc1nc(-c2ccc(Cl)cc2)sc1C1(C)CC(c2ccccc2F)=NO1 (configuration not stated) | 42% (active)
6 | Cn1c(=O)c(=O)n(C)c2cc(S(=O)(=O)CCC(=O)N3CCCCC3)ccc21 | -4.02%
7 | CCN(C(=O)Cc1c(C(=O)O)n(CC)c2ccccc12)c1ccccc1C | 1.61%
8 | CCn1cc(C(=O)N2CC(C)CC(C)C2)c(=O)c2cc(S(=O)(=O)N3CCCC3)ccc21 (configuration not stated) | -9.23%
9 | COc1ccccc1/C=C/C(=O)NC1CC2CCC1C2 (configuration not stated) | 12.2%
10 | O=C(Nc1ccccc1C(=O)N1CCCCCC1)c1ccccc1Cl | -4.45%
11 | C/C(=N/NS(=O)(=O)c1ccccc1)c1ccc(NC(=O)C(F)(F)F)cc1 | -9.75%
12 | OC(CNCCc1ccc(Cl)cc1Cl)COc1ccccc1 (configuration not stated) | 2.65%
13 | COc1ccc(-c2nnc(SCC(=O)c3cccs3)o2)c(OC)c1 | 150% (active)
14 | O=C(Nc1ccncc1)c1ccc([N+](=O)[O-])cc1Cl | -1.95%
15 | Cc1ccc(-c2nc3ccccc3[nH]c2=O)cc1 | 21.4%
16 | CCOc1cccc2c1OC1(CCCCC1)N1N=C(c3cccnc3)CC21 (configuration not stated) | 42.4% (active)
17 | OC(COc1ccc(Br)cc1)CN1CCCC1 (configuration not stated) | -1.94%
18 | COc1ccccc1N1CC(C(=O)Nc2nnc(SCC(=O)NCC3CCCO3)s2)CC1=O (configuration not stated) | -8.54%
19 | CC(=O)Nc1ccc(Oc2ccc3c(c2)C(=O)NC3=O)cc1 | -7.33%
20 | COc1cccc(C(=O)Nc2cc3c(cc2Br)OCCCO3)c1 | 95.9% (active)
21 | CCOC(=O)C1(CCc2ccccc2)CCN(Cc2ccco2)CC1 | -2.54%
22 | O=C(NCc1csc(-c2cccs2)n1)C1CC1 | 68.5% (active)
23 | CC(Sc1nnc(CNC(=O)c2ccccc2F)n1C)C(=O)Nc1nccs1 (configuration not stated) | -6.1%

Row | Compound | inhibition
24 | CC(=O)c1ccc(NC(=O)c2cc(-c3cccs3)on2)cc1 | 35.3%
25 | CCOc1cc(/C=N/NC(=O)c2cc(-c3ccccc3)nc3ccccc23)ccc1O | 46.8% (active)
26 | Cc1nn(CCCC(=O)NCc2ccccc2Cl)c(=O)c2nccn12 | -3.9%
27 | CCOc1ccc2nc(N(CCCN(C)C)C(=O)c3ccc(C(=O)c4ccccc4)cc3)sc2c1 | -6%
28 | Cc1ccc(-n2c(C)cc(/C=C(\C#N)C(=O)NCC3CCCO3)c2C)cc1 (configuration not stated) | 108% (active)
29 | CN(C)CCNc1ccc(-c2n[nH]c(=O)c3ccccc23)cc1[N+](=O)[O-] | -10.6%
30 | O=C(Nc1ccc(F)cc1)c1cc2c(s1)CCCC2 | 127% (active)
31 | Cc1ccc(-c2nnc(Nc3ccc(C(=O)N(C)C)cc3)c3ccccc23)cc1S(N)(=O)=O | 1.45%
32 | O=C(Nc1ccc(C(=O)N2CCCCC2)cc1)c1cccc([N+](=O)[O-])c1 | 27.3%
33 | COC(=O)CCc1ccccc1S(=O)(=O)N(CCC(=O)OC)Cc1ccccc1 | -5.55%
34 | Cc1ccc(S(=O)(=O)N2CCC(Oc3ccc(-n4cnnn4)cc3)CC2)cc1 | 1.93%
35 | NS(=O)(=O)c1ccc(NC(=O)COC(=O)c2c3c(nc4ccccc24)/C(=C\c2ccc4c(c2)OCO4)CCC3)cc1 | 3.72% (active)
36 | Cc1ccc(S(=O)(=O)N(Cc2cc3ccccc3[nH]c2=O)CC2CCCO2)cc1 (configuration not stated) | -2.48%
37 | N/C(Cc1ccc([N+](=O)[O-])cc1)=N\OC(=O)COc1ccc2ccccc2c1 | 12.2%
38 | c1ccc2sc(SNC3CCCCC3)nc2c1 | 25.3%
39 | O=C(O)C1=NN(c2c(F)c(F)cc(F)c2F)C(=O)CC1 | -10.3%
40 | COc1ccc(CCNC(=O)c2nnc(CS(=O)(=O)c3ccccc3)o2)cc1OC | 5.82%
41 | CCn1ccnc1CN(C)C(=O)c1ccc2nc(Cc3ccc(OC)cc3)oc2c1 | -2.76%
42 | CCCc1cc(=O)oc2c(C)c(OCC(=O)Nc3ccccn3)ccc12 | 97.8% (active)
43 | Cc1ccnc(NS(=O)(=O)c2ccc(NC(=O)c3oc4ccccc4c3C)cc2)n1 | -19.8%
44 | COc1ccccc1-n1cnc2cc(NS(=O)(=O)c3ccccc3)ccc21 | 60.3% (active)
45 | Cc1cccc(N(C)C(=O)CN2C(=O)COc3ccc(S(=O)(=O)N4CCCCCC4)cc32)c1 | 4.44%
46 | Cc1cc(=O)oc2c3c(cc(OCC(=O)N[C@H](C(=O)O)c4ccccc4)c12)OC(C)(C)CC3 | 9.9%

Row | Compound | inhibition
47 | Cc1ccnc(NC(=O)C2CCN(S(=O)(=O)c3c(C)c(C)cc(C)c3C)CC2)c1 | 8.68%
48 | CCOC(=O)c1cc(C(=O)Nc2ccc(S(=O)(=O)Nc3ccc(OC)cc3)cc2)nn1C | 5.33%
49 | O=S(=O)(c1cccc(S(=O)(=O)N2CCC(n3nnc4ccccc43)CC2)c1)N1CCCCC1 | -25.2%
50 | Cc1cccc(C(=O)N2CCCN(C(=O)c3cccc(C)c3)CC2)c1 | 19.1%
51 | COc1cc(OC)c(S(=O)(=O)Nc2ccccc2C(=O)O)cc1S(=O)(=O)Nc1ccccc1C(=O)O | 7.19%
52 | CN(C(=O)c1cccc([N+](=O)[O-])c1)c1ccccc1C(=O)NCc1ccccc1 | -10.6%
53 | C#CCNc1ccc(C(=O)OCC)cc1 | 58.3% (active)
54 | O=C(c1ccc(-c2ccccc2)cc1)C1CCCN(C(=O)c2cncs2)C1 (configuration not stated) | 16.3%
55 | Cc1cc(NC(=O)CSCc2ccccc2C)no1 | 48.6%
56 | COc1ccc(CNC(=O)/C(C#N)=C/c2cccc(OC)c2OC)cc1 | -10.4%
57 | Oc1ccc(Br)cc1/C=N/Nc1ccccn1 | 66.3% (active)
58 | CCCc1cc(C(=O)N2CCCC(CO)(CCCc3ccccc3)C2)n(C)n1 (configuration not stated) | -8.83%
59 | Cc1cc(-c2nnc(CCC(=O)NC(c3ccccc3)c3ccccc3)o2)no1 | 35.4% (active)
60 | COc1ccc(COCC(O)CN2CCC(C(N)=O)CC2)cc1 (configuration not stated) | 18.1%
61 | Brc1ccc(-c2n(-c3ccccn3)c3ccccc3[n+]2-c2ccccn2)cc1 | 12.9%
62 | CCC(=O)Nc1ccc2c(c1)nc(CCN1CCN(c3ccccn3)CC1)n2C | -4.67%
63 | Cc1cccc(-n2c(O)c(C=Nc3ccccc3N)c(=O)[nH]c2=O)c1 | 57% (active)
64 | Cc1ccc(S(=O)(=O)N2CCC3(CC2)OCCO3)c(C)c1 | 19.9%
65 | O=C(O)CCCC(=O)N1N=C(c2ccco2)CC1c1ccco1 (configuration not stated) | -14%
66 | Cc1sc2ncn(CC(=O)NCCCC(=O)N(C)Cc3ccccc3)c(=O)c2c1C | -9.55%
67 | CCCNC(=O)CCc1c(C)nc2c(c(C)nn2-c2ccc(C)cc2)c1C | -2.23%
